13 compounds from PubChem BioAssay AID1845226 (National Center for Advancing Translational Sciences (NCATS), 2023) can be followed below.

Results filed as inconclusive are left out. A call without a number means that no potency is given here. The source made the active and inactive calls. Calls come from the whole dose curve; as a rule, active = well fitted inhibition curve with a large enough effect; inconclusive = small, poorly fitted or top-dose-only effect; inactive = no such curve, though single readings can be large or run the other way.
Potency is the fitted concentration of half-maximal effect.

This test is described as follows: Confirmatory fluorescence-based thiol-reactive (MSTI) qHTS assay for identification of artifact compounds. The conditions noted are these: MSTI thiol-reactivity probe, 1 h; series mostly up to 39.2 µM. The essentials:
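Probe solution (4 uM MSTI, 2% DMSO/PBS, pH 7.4) is dispensed, then compounds are pinned. Plates incubate for 1 h at room temperature, light-protected, before fluorescence is read at 525/598 nm.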
A general note: qHTS replaces the single test concentration by a dilution series.
Take `CCCS(=O)(=O)N1CC(=O)N(c2ccc(C)cc2)C(C)(C(=O)NC2CCCCCC2)C1` (stereo not drawn): the Potency entry was “inactive”. To `CC(=O)O[C@H]1C[C@@H]2CC[C@@H]3[C@H](CC[C@@]4(C)[C@H]3C[C@H](N3CC[N+](C)(C)CC3)[C@@H]4OC(C)=O)[C@@]2(C)C[C@@H]1N1CC[N+](C)(C)CC1` belongs “inactive”; to `O=C(NCCSc1c(-c2ccc(Br)cc2)[nH]c2ccccc12)c1ccc(S(=O)(=O)N2CCOCC2)cc1`, “inactive”; to `Cc1ccccc1C(=O)N1CCc2cc(-c3nc(NC(=O)Cc4ccccc4)sc3C)ccc21`, “inactive”. Take `Cc1cccc(NC(=O)CSc2nc3c([nH]c4ccccc43)c(=O)n2C)c1`: the Potency entry was “inactive”. To `Cc1cc(C)cc(-n2c(SCC(=O)N3CCCCCC3)nc3c([nH]c4ccccc43)c2=O)c1` belongs “inactive”; to `Cc1ccc(-c2nnc(Nc3cccc(O)c3)c3ccccc23)cc1S(=O)(=O)N1CCN(C)CC1`, “inactive”; to `CCCCCCCCCCCCCCCC(=O)N[C@H](CN1CCOCC1)[C@H](O)c1ccccc1`, 12.2 µM (active).

On to `Fc1ccc(-c2cc(-c3ccc(F)cc3)c3c(n2)-c2cc(F)ccc2OC3)cc1`, for which the Potency result is “inactive”. To `Cc1c(C(=O)Nc2ccc(-n3c(C)nc4ccccc4c3=O)cc2)cccc1[N+](=O)[O-]` belongs “inactive”. To `COc1ccc(NC(=O)C(C)n2nc(-c3cc(C)ccc3C)c3c(c2=O)CCCC3)cc1` (stereo not drawn) belongs “inactive”; to `CCOC(=O)CN(Cc1ccccc1)C(C(=O)NC1CCCCC1)c1ccc(C)cc1` (stereo not drawn), “inactive”. With `COc1ccc(-c2ccc(CCC(=O)O)n2-c2ccccc2O)cc1` the figure was 4.33 µM (active).
